Measured values from PubChem BioAssay (NCI).
Compounds without any hit were thinned out: in the full panel of roughly 83,000, 20% have a hit.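 Cells were grown in 96-well plates and exposed to the test compound at a single concentration for 48 hours; results are reported as percent growth, with values below 10 considered active.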 A number with no mark means an inactive call. Activity calls are given as the source filed them.

Columns and labels:
Assay in all cases: NCI-60 one-dose screen, 48 h (100 = growth as untreated, 0 = no growth, -100 = all killed)
DU-145 prostate = settings: 10 µM
K-562 leukemia = settings: 10 µM
MALME-3M melanoma = settings: 10 µM
MDA-MB-231 breast = settings: 10 µM
SF-268 CNS = settings: 10 µM
SF-295 CNS = settings: 10 µM
SF-539 CNS = settings: 10 µM
UACC-257 melanoma = settings: 10 µM
M14 melanoma = settings: 10 µM
HCT-15 colon = settings: 10 µM
HT29 colon = settings: 10 µM
SNB-75 CNS = settings: 10 µM
SNB-19 CNS = settings: 10 µM
U251 CNS = settings: 10 µM
PC-3 prostate = settings: 10 µM
SK-MEL-5 melanoma = settings: 10 µM
UACC-62 melanoma = settings: 10 µM unless noted
LOX IMVI melanoma = settings: 10 µM
SK-MEL-28 melanoma = settings: 10 µM
RXF 393 renal = settings: 10 µM

Structure (SMILES) | growth (DU-145 prostate) [%] | growth (K-562 leukemia) [%] | growth (MALME-3M melanoma) [%] | growth (MDA-MB-231 breast) [%] | growth (SF-268 CNS) [%] | growth (SF-295 CNS) [%] | growth (SF-539 CNS) [%] | growth (UACC-257 melanoma) [%] | growth (M14 melanoma) [%] | growth (HCT-15 colon) [%] | growth (HT29 colon) [%] | growth (SNB-75 CNS) | growth (SNB-19 CNS) [%] | growth (U251 CNS) [%] | growth (PC-3 prostate) [%] | growth (SK-MEL-5 melanoma) [%] | growth (UACC-62 melanoma) | growth (LOX IMVI melanoma) | growth (SK-MEL-28 melanoma) [%] | growth (RXF 393 renal) [%]
CCC/C=C(/C(C)=O)C(=O)OCC | 114 | 104 | 118 | 105 | 84.5 | 282 | 117 | 81.2 | 118 | 109 | 111 | 89.2% | 94.8 | 103 | 88.5 | 112 | 95.1% | 102% | 122 | –
COC(=O)CCCCC1=CCC2C(=O)C=C(O)C2C1 (stereo not drawn) | 104 | 90.9 | 106 | 106 | 104 | – | 99.8 | – | 109 | 96.3 | 104 | 85.5% | 104 | – | 92.5 | 102 | 103% | 97.5% | 100 | 103
COc1ccccc1N1CCN(C(=S)Nc2ccccc2)CC1 | 100 | 81.8 | 97.3 | 101 | 99.3 | – | 106 | – | 100 | 103 | 96.7 | 84% | 99.6 | – | 89.9 | 97.9 | 98.2% | 90.4% | 105 | 100
O=[N+]([O-])c1ccc(N=Nc2ccc(O)c3ccccc23)cc1 | 66.9 | 22.1 | 57.8 | 36.8 | 45.9 | – | 75.4 | 17 | – | – | 79.1 | 68.8% | 39.8 | 15.4 | 14.9 | 28.7 | – | 18.4% | 69 | 60.1
CN(C)c1nc2c([nH]1)c(=O)n(C)c(=O)n2C | 116 | 96.5 | 101 | 107 | 105 | 104 | 107 | 87.8 | 108 | 108 | 102 | 102% | 111 | 93.4 | 91.6 | 101 | 105% | 98.7% | 110 | –
Cc1ccc(Cl)cc1N1C(=O)CC(Sc2ccccc2N)C1=O (stereo not drawn) | 123 | 118 | 138 | 108 | – | 111 | 105 | 88.4 | 118 | 93.4 | 109 | 65.5% | 102 | 102 | 89.5 | 110 | 95.8% | 94.7% | 92.5 | 92.5
O=C1OC[C@H]2[C@H](c3ccc(O)c(O)c3)c3cc(O)c(O)cc3C[C@H]12 | 108 | 180 | 140 | 129 | 116 | 124 | 122 | 147 | 120 | 116 | 115 | 116% | 120 | 116 | 46.7 | 102 | 111% | 113% | 117 | –
CC(C)CCCC(=O)O | 111 | 135 | 98.5 | 123 | 106 | – | 98.5 | 117 | 119 | – | – | 95.4% | 101 | 103 | 94.8 | 97.2 | 107% | 105% | – | 93
NCCCN | 107 | 103 | 95.5 | 106 | 103 | – | 102 | – | 112 | 101 | 111 | 79.8% | 104 | 95.5 | 102 | 102 | 109% | 112% | 104 | 115
C#CC(C)(O)c1ccc(Cl)cc1 (stereo not drawn) | 112 | 91.3 | 125 | 102 | 103 | 90.8 | 96.3 | 101 | 98.8 | 98.4 | 102 | 98.8% | 106 | 97.8 | 96.6 | 101 | -18.6% (active) | 94.5% | 110 | –
CC(=O)Nc1cccc(NC(C)=O)n1 | 110 | 96.6 | 91.5 | 107 | 100 | 108 | 103 | 102 | 103 | 103 | 110 | 106% | – | – | – | 105 | 97.5% | 103% | 108 | –
CC(=O)c1ccc(N=C(C#N)C2=C(O)c3ccccc3C2=O)cc1 | 113 | 85.5 | 114 | 106 | 101 | 102 | 107 | 94.2 | 105 | 113 | 98.7 | 78.8% | 101 | – | 100 | – | 109% | – | 113 | –
C#CC(C(C)C)N(CCO)CCCC (stereo not drawn) | 112 | 102 | 116 | 113 | 102 | – | 90.4 | 97.4 | 108 | 94.9 | 117 | 83.6% | 107 | – | 94.7 | 100 | 107% | 107% | 101 | 100
COC(=O)/C=C1\Sc2cc(F)ccc2NC1=O | 126 | 91.2 | 102 | 107 | 110 | 118 | 104 | 91 | 93.3 | 106 | 97.8 | 86.6% | 95 | 93.2 | 92.2 | 104 | 88.8% | 93.4% | 129 | –
O=C(Cc1ccccc1)Cc1ccccc1 | 113 | 110 | 115 | 109 | 103 | 108 | 101 | 93.1 | 102 | – | 108 | 99.5% | 101 | 96.7 | – | 96.5 | 97% | 103% | 108 | –
O=C(Cc1nc2ccc([N+](=O)[O-])cc2nc1CC(=O)c1cccnc1)c1cccnc1 | 76.5 | 70.7 | 68.5 | – | 47 | 54.5 | 30.1 | 78.6 | 82.8 | 58.3 | 95.8 | 4% (active) | – | 37.7 | 96.7 | 74.5 | 69.4% | 49.4% | 80.6 | 20.1
CCS(=O)(=O)CCCl | 96.8 | 93 | 93.3 | – | 106 | 102 | 104 | 94.5 | 94.4 | – | 110 | 123% | – | 102 | 99.5 | 94.3 | 85.1% | 81.7% | 106 | 105
CC(=O)CC(=O)N(C)C | 104 | 101 | 98.7 | – | 101 | 95.8 | 97.6 | 99.3 | 107 | 95.1 | 97.8 | 80.1% | – | 100 | – | 93.7 | 88.8% | 94.1% | – | 110
O=C(Cc1nc2ccc([N+](=O)[O-])cc2nc1CC(=O)c1ccccc1)c1ccccc1 | 50.6 | 43.8 | 46.8 | – | 73.9 | 53 | 18.3 | 86.9 | 48.4 | 35.2 | 75.3 | 65.2% | – | 49.2 | 59.4 | – | 53.2% | 3.86% (active) | 64.7 | 89.1
